Screens (PubChem)
DAX1 inh-1: DAX1 (NR0B1) inhibitors, primary screen, cell-based, HEK293, Gal4-DAX1, luciferase luminescence. inhibition, % at 6.75 µM. HEK293 Gal4-DAX1 luciferase reporter. 340,000 tested, 0.99% active. Nuclear receptor subfamily 0 group B member 1 (Homo sapiens), P51843. AID 504766, 2011;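 active means inhibition above the mean over all tested compounds plus 3 SD, cut at about 4.2% in these data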;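 further: 0% = DAX1-transfected cells with DMSO and 100% = empty-vector control cells with DMSO; inhibition shows as a rise in luminescence from relieved DAX1 repression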
hcDAF-12 act: H. contortus DAF-12 nuclear receptor activators, primary screen, cell-based, luminescence, HEK293, lit1-tk-luc reporter | HEK293 hcDAF-12 lit1-tk-luc reporter; 0% DMSO, 100% Δ7-dafachronic acid | activation, % at 6.8 µM | 370,000 tested, 1.4% active;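 active means activation above the mean of all tested compounds plus 3 SD, cut at about 5.5% in these data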;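 further: 100% = response to 3 µM Δ7-dafachronic acid high control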
DAX1 inh-2: DAX1 (NR0B1) inhibitors on StAR promoter, primary screen, cell-based, luminescence, SF-1 (NR5A1), full-length DAX-1; inhibition, % at 6.8 µM; 370,000 tested, 1.1% active; HEK293T StAR-luciferase reporter, SF-1/DAX-1 repression relief;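 active means inhibition above the mean over all tested compounds plus 3 SD, cut at about 3.6% in these data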;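 further: 0% = DAX-1 cells with DMSO and 100% = cells lacking DAX-1 with DMSO; higher inhibition means more luminescence from relief of DAX-1 repression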
ssDAF-12 act: S. stercoralis DAF-12 nuclear receptor activators, primary screen, cell-based, luminescence, HEK293, GRIP1 co-expression, lit1-tk-luc | 370,000 tested, 1% active | HEK293 ssDAF-12/GRIP1 lit1-tk-luc reporter; % of 3 µM dafachronic acid response | activation, % at 6.8 µM | Nuclear hormone receptor DAF-12 (Strongyloides stercoralis) | AID 652126, 2013;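 active means activation above the mean over all tested compounds plus 3 SD, cut at about 0.9% in these data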;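 further: 0% = DMSO-only wells and 100% = 3 µM delta7-dafachronic acid wells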
hgDAF-12 ag: H. glycines DAF-12 receptor agonists, primary screen, cell-based, luminescence, HEK293, GAL4 fusion, UAS-luciferase; activation, % at 6.8 µM; HEK293 GAL4-hgDAF12 UAS-luciferase reporter, agonist luminescence; normalized to butyrate control; AID 687014, 2013; 370,000 tested, 1.8% active; Nuclear hormone receptor DAF-12 (Heterodera glycines), GAL4 fusion;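 active means activation above a cutoff set at the mean of all screened compounds plus 3 SD, cut at about 10% in these data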;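 further: 0% = DMSO wells and 100% = sodium butyrate wells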
AHR activator: AHR activators, primary screen, cell-based, luminescence, luciferase reporter, human | 320,000 tested, 2.5% active | AHR-responsive luciferase reporter cells | Aryl hydrocarbon receptor (Homo sapiens), P35869 | activation, % at 5 µM; in the data active means activation above about 47%;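 further: 0% = vehicle wells and 100% = reference agonist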
hgDAF12 ag: H. glycines DAF-12 receptor agonists, confirmation, cell-based, luminescence, HEK293, GAL4-LBD fusion. HEK293 GAL4-hgDAF12 luciferase reporter, agonist mode; percent of butyrate response. shares compounds with hgDAF-12 ag. 3,300 tested, 80% active. activation, % at 6.8 µM. AID 743050, 2013;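 active means mean activation over triplicate wells above the hit cutoff derived from the earlier primary screen, cut at about 11% in these data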;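 further: 0% = DMSO low control and 100% = 2 mM sodium butyrate high control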
LXR ag 2: LXR agonists, Gal4 luciferase reporter, confirmation, counter-screen for hgDAF-12 agonist project, cell-based, luminescence, HEK293, H. glycines campaign; 24 h; 3,300 tested, under 10 active; shares compounds with hgDAF-12 ag; activation, % at 6.8 µM;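 active means mean activation of the triplicate above a set limit carried over from the primary screen, none filed active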
* marks the source's active call; other numbers are inactive results; / = no result given. In the library only some 5.7% were active in any assay of this set; here they are far more common.

SMILES	DAX1 inh-1	hcDAF-12 act	DAX1 inh-2	ssDAF-12 act	hgDAF-12 ag	AHR activator	hgDAF12 ag	LXR ag 2
N#C/C(=C\c1ccc[nH]1)C(=O)c1ccccc1	0.1	0.4	0.1	-1.1	2.8	-3.5	/	/
CNc1ncc(C(=O)c2ccc(Br)cc2)s1	1.4	2.3	2.9	-0.5	26.2*	/	15.9*	0.5
CCN(CC)c1ccc2cc(C(=O)Nc3ccccn3)c(=O)oc2c1	2.2	4.9	2.6	0.5	14.3*	-3.5	17.5*	1.1
Cc1nc(C(C)NC(=O)c2cc(COc3ccc(C)c(C)c3)on2)c(C)s1 (configuration not stated)	0.8	2.4	0.8	0.0	13.4*	19.2	14.3*	0.7
CCOC(=O)NNc1nncc2ccccc12	0.3	-0.2	2.8	-1.1	-0.5	-0.1	/	/
CCOC(=O)C1C(c2cccs2)NC(=O)NC1(O)C(F)(F)F (configuration not stated)	0.5	-1.7	0.1	-0.4	24.2*	-1.4	-1.1	-0.1
O=C(Nc1ccc(NC(=O)c2ccccc2F)cn1)c1ccco1	-2.5	3.0	1.1	0.2	14.4*	-4.1	10.3	0.6
CN(CC(=O)N1CCN(c2cccc(Cl)c2)CC1)S(=O)(=O)c1cnc[nH]1	-1.4	-2.8	-0.4	-0.5	-0.3	1.2	/	/
CC1=C(C(=O)OCC2CCCO2)C(c2ccc(C)cc2)C2=C(CCCC2=O)N1 (configuration not stated)	0.5	-1.6	-0.1	-2.2	1.4	2.0	/	/
Cc1ccccc1/C=C\c1nc2ccccc2c(=O)[nH]1	2.3	2.1	3.3	1.3*	15.5*	37.6	20.0*	0.8
CCCCOC(=O)C1[C@H]2C(=O)N(CCc3ccccc3)C[C@]23C=C[C@H]1O3 (some centres not stated)	-0.9	-2.0	0.2	-1.4	-0.3	-0.5	/	/
CC(=O)c1ccc(OCC(=O)Nc2ccccc2C(=O)NC2CC2)cc1	0.8	-0.4	0.2	-0.9	0.0	15.5	/	/
COC(=O)c1ccc(OS(=O)(=O)N(C)C)cc1	1.1	1.3	0.8	-0.3	20.1*	0.9	5.8	0.1
COc1ccccc1/C=C/c1nc(C#N)c(N(C)C)o1	4.1	5.8*	0.7	0.2	15.2*	39.6	14.3*	0.6
Cc1cc(NC(=O)c2cccc(F)c2)ncc1NC(=O)c1ccco1	0.1	2.6	2.2	-0.1	14.7*	1.2	11.6*	0.6
CN1C(=O)[C@@]2(O[C@H]3c4ccccc4C=CN3C3=C2C(=O)CCC3)c2ccccc21	/	-1.8	-0.8	-0.9	0.4	/	/	/
Cc1ccc(NC(CC(=O)c2ccccc2)C(=O)O)cc1Cl (configuration not stated)	5.4*	5.6*	4.2*	0.5	16.2*	23.6	27.3*	1.3
COc1cc([N+](=O)[O-])cc(/C=N/NC(=O)Cn2nc(C)cc2C)c1O	0.6	-1.7	0.4	-1.6	-1.2	3.7	/	/
COc1cccc(-c2cc(C(=O)Nc3cccnc3)no2)c1	-0.4	1.2	0.8	-0.4	15.1*	11.9	21.4*	0.5
Cc1cccc(CC(=O)Nc2sc(C(C)C)cc2C(=O)N2CCOCC2)c1	-1.1	0.2	-1.9	-0.8	-0.5	4.6	/	/
Cc1cc2nc3c(=O)n(CCc4ccccc4)c(=O)[nH]c3nc2cc1N	-0.9	-2.7	-0.4	-2.0	-1.1	8.2	/	/
O=C(/C=C/Nc1ccc(Oc2ccccc2Cl)cc1)c1ccco1	2.6	2.4	1.4	-0.1	14.6*	9.4	16.6*	0.6
COc1ccc(-c2nc3cc(C)c(Br)c(C)n3c2CC2CCCCC2)cc1OC	/	0.5	2.0	0.7	-0.2	/	/	/
COc1cccc(/C=N/NC(=S)Nc2cccc(C(=O)O)c2)c1O	-4.6	-0.7	1.5	-0.6	16.8*	-0.4	3.8	0.1
O=C(NNC(=O)C1CC=CCC1C(=O)O)c1cccs1 (configuration not stated)	-0.1	3.2	1.9	-0.1	17.4*	0.1	2.6	0.0
SMILES	DAX1 inh-1	hcDAF-12 act	DAX1 inh-2	ssDAF-12 act	hgDAF-12 ag	AHR activator	hgDAF12 ag	LXR ag 2
CCCC(=O)N=C1SC2CS(=O)(=O)CC2N1c1ccc(-c2nc3ccc(C)cc3s2)cc1 (configuration not stated)	1.2	6.0*	2.3	-0.3	18.2*	13.0	9.0	0.5
COCCCN=C1NN=C(c2cc(C)n(Cc3ccco3)c2C)CS1	2.1	2.3	1.7	1.6*	14.6*	6.1	10.1	0.6
C/C(=N\NC(=O)c1ccc(CSc2cccc3cccnc23)cc1)C1CCCCC1	-1.9	0.6	-0.5	-1.1	2.9	25.4	/	/
COc1cc(NC(=O)c2c(F)c(F)c(F)c(F)c2F)c(OC)cc1Cl	-0.4	2.6	-0.6	-0.6	3.8	27.7	/	/
Cc1ccccc1Cn1cc(NC(=O)c2cc(-c3ccco3)on2)cn1	-3.0	-0.9	-0.7	-1.5	39.0*	56.6*	2.6	0.0
Cc1ccccc1N1CCN(Cc2nc(Cc3ccccc3)no2)CC1	-1.3	-1.1	0.1	-1.1	2.8	-1.5	/	/
CC(C)Cc1ccc(/C=C/C(=O)N2CCCCC2)cc1	3.3	2.6	4.5*	0.4	15.5*	11.8	14.4*	0.5
CC(=O)Nc1ccc(NC(=O)CSc2ccc(C(F)(F)F)cc2[N+](=O)[O-])cc1	-1.5	-0.7	0.1	-0.6	-0.9	0.9	/	/
Cc1nn2cc(-c3ccc(-c4ccccc4)cc3)nc2s1	0.8	5.7*	2.4	0.9	15.3*	-1.4	16.0*	0.8
CCN(CC)c1ccc(NC(=O)c2ccccc2F)cc1	0.2	5.6*	1.7	0.6	14.1*	-2.3	21.1*	0.7
Cc1[nH]ncc1N=Cc1ccc([N+](=O)[O-])cc1	-0.8	0.0	-1.0	-1.1	-3.1	1.5	/	/
O=C(c1cnn2c(C(F)F)cc(-c3ccccc3)nc12)N1CCc2ccccc21	0.3	0.1	-0.3	-0.8	4.1	4.6	/	/
O=C(Nc1ccc2ncccc2c1)c1ccccc1Cl	1.1	-0.2	-0.3	-0.7	-0.2	8.8	/	/
Cc1nn(-c2ccccc2)c(Cl)c1/C=N/NC(=O)c1ccc(CNc2ccccc2)o1	-0.3	0.7	-0.2	-1.6	1.9	-0.8	/	/
